In PubChem BioAssay AID504725 (Broad Institute, 2011):
Entries with a potency or affinity are not part of this list. The source made the active and inactive calls. The rule behind the calls is not given here.

The molecules below were run against KSHV LANA C-terminal domain (residues 932-1162) binding to LBS DNA (UniProt O40947) (assay: KSHV LANA DNA-binding disruption – biochemical, fluorescence polarization, cherry-picked samples, dose response (AID 504725)). Details: MBP-C-LANA / FAM-LBS DNA fluorescence polarization, percent change from plate compound-well median; series mostly up to 35 µM.

outcome, inactive:
O=C(O)C(c1ccccc1)N1C(=O)/C(=C\c2ccc(-c3cccc(Cl)c3)o2)SC1=S (stereo not given)
CC(Sc1nc2ccccc2s1)C(=O)Nc1nnc(C(C)C)s1 (stereo not given)
O=C1/C(=C/c2ccco2)SC(=S)N1c1cccnc1
O=C(CN1C(=O)NC2(CCCC2)C1=O)Nc1ccccc1-c1ccccc1
O=C(Nc1ccccc1F)c1coc(=O)c(Br)c1
O=C(CSc1cccc2cccnc12)N/N=C/c1ccc(O)cc1
O=c1[nH]nc(CSCc2ccccc2Cl)[nH]1
Cc1nn(CC(=O)c2ccc(Br)s2)c(C)c1[N+](=O)[O-]
Cc1ccc(C(CC(=O)N2CCCCC2)c2ccccc2)c(O)c1C (stereo not given)
Cc1cc(/C=N/Nc2ccc([N+](=O)[O-])cn2)c(C)n1-c1cccc(C(=O)O)c1
CC(=O)O[C@@H]1[C@@H](OC(C)=O)[C@H](n2ccc3cc([N+](=O)[O-])ccc32)OC[C@@H]1OC(C)=O
CCN(C(=O)c1cccc(S(=O)(=O)N2CCc3ccccc32)c1)C1CCS(=O)(=O)C1 (stereo not given)
CN(CC(=O)Nc1ccc(N2CCOCC2)cc1)C(=O)CSc1ccc(Br)cc1
CCOC(=O)c1cnc(SC)nc1Sc1ccc(Cl)cc1Cl
CC1CCCN(C(=O)C(=O)c2cn(CC(=O)N3CCCCCC3)c3ccccc23)C1 (stereo not given)
COc1cccc(/C=N/NC(=O)C(=O)NCc2cccnc2)c1O
NNC(=O)C1C(O)CCC2CN3CCc4c([nH]c5ccccc45)C3CC21 (stereo not given)
O=C(c1cnn2c(-c3ccccc3)cc(-c3ccccc3)nc12)N1CCN(Cc2ccccc2)CC1
CCN(CCCNC(=O)Cn1cc2c(n1)CCCC2)c1cccc(C)c1
NC1=NC[C@@H](Cc2ccc(O)cc2)N1CCc1cc(C(F)(F)F)cc(C(F)(F)F)c1
